Data as given in PubChem BioAssay (NCATS).
Records with an inconclusive call do not appear. Calls of active or inactive are those of the source. Calls follow the shape of the dose curve; as a rule, active = well fitted cell-killing curve with a large enough effect; inconclusive = small, poorly fitted or top-dose-only effect, or effect the other way; inactive = flat fitted curve, though single readings scatter.

What was measured:
Assay in all cases: Primary qHTS to identify gynecologic anti-cancer compounds using libraries of approved drugs and bioactive compounds (AID 1345084); also: nearly all actives have a fitted effect of over 55% in size
[1] = test system: C33A; details: Gynecologic cancer cell panel viability, ATPlite luminescence, 48 h; series mostly up to 57.5 µM
In short: (§1)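 Five-point cytotoxicity, 48 h drug exposure at 37 C, 5% CO2, on cells seeded 16 h beforehand. ATP content read by ATPlite luminescence.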

[2] = test system: CAOV3; details: Gynecologic cancer cell panel viability, ATPlite luminescence, 48 h; series mostly up to 57.5 µM
In short: as §1

[3] = test system: CASKI; details: Gynecologic cancer cell panel viability, ATPlite luminescence, 48 h; series mostly up to 57.5 µM
In short: as §1

[4] = test system: Es-2; details: Gynecologic cancer cell panel viability, ATPlite luminescence, 48 h; series mostly up to 57.5 µM
In short: as §1

[5] = test system: HeLa; details: Gynecologic cancer cell panel viability, ATPlite luminescence, 48 h; series mostly up to 57.5 µM
In short: as §1

[6] = test system: Hek293T; details: Gynecologic cancer cell panel viability, ATPlite luminescence, 48 h, control line for the selectivity index; series mostly up to 57.5 µM
In short: as §1

[7] = test system: JEG-3; details: Gynecologic cancer cell panel viability, ATPlite luminescence, 48 h; series mostly up to 57.5 µM
In short: as §1

[8] = test system: OV90; details: Gynecologic cancer cell panel viability, ATPlite luminescence, 48 h; series mostly up to 57.5 µM
In short: as §1

[9] = test system: PA-1; details: Gynecologic cancer cell panel viability, ATPlite luminescence, 48 h; series mostly up to 57.5 µM
In short: as §1

[10] = test system: SKOV3; details: Gynecologic cancer cell panel viability, ATPlite luminescence, 48 h; series mostly up to 57.5 µM
In short: as §1

[11] = test system: Tov-21-G; details: Gynecologic cancer cell panel viability, ATPlite luminescence, 48 h; series mostly up to 57.5 µM
In short: as §1

[12] = test system: Tov112D; details: Gynecologic cancer cell panel viability, ATPlite luminescence, 48 h; series mostly up to 57.5 µM
In short: as §1
% is scaled to controls: 0 for no effect and ±100 for the full control effect.

CC(=O)O[C@@H]1[C@@H](CO)O[C@@](CO)(O[C@H]2O[C@H](COC(=O)/C=C/c3ccccc3)[C@@H](O)[C@H](O)[C@H]2O)[C@H]1O
inactive: Potency [1] | Potency [2] | Potency [3] | Potency [4] | Potency [5] | Potency [6] | Potency [7] | Potency [8] | Potency [9] | Potency [10] | Potency [11] | Potency [12]

CC/C=C\CC1C(=O)C=CC1(CCCCCCCC(=O)O)OC(C)=O (stereo not drawn)
inactive: Potency [1] | Potency [2] | Potency [3] | Potency [4] | Potency [5] | Potency [6] | Potency [7] | Potency [8] | Potency [9] | Potency [10] | Potency [11] | Potency [12]

C=C1C[C@]23C[C@H]1CC[C@H]2[C@]1(C)CCC[C@@](C)(C(=O)O)[C@H]1[C@@H]3C(=O)O
inactive: Potency [1] | Potency [2] | Potency [3] | Potency [4] | Potency [5] | Potency [6] | Potency [7] | Potency [8] | Potency [9] | Potency [10] | Potency [11] | Potency [12]

CC(C)=CC/C=C(\C)[C@H]1CC[C@]2(C)[C@@H]1[C@H](O)C[C@@H]1[C@@]3(C)CC[C@H](O)C(C)(C)[C@@H]3[C@@H](O[C@@H]3O[C@H](CO)[C@@H](O)[C@H](O)[C@H]3O)C[C@]12C
inactive: Potency [1] | Potency [2] | Potency [3] | Potency [4] | Potency [5] | Potency [6] | Potency [7] | Potency [8] | Potency [9] | Potency [10] | Potency [11] | Potency [12]

O=C(OC[C@@]1(O)CO[C@@H](O[C@H]2[C@H](Oc3ccc(O)cc3)O[C@H](CO)[C@@H](O)[C@@H]2O)[C@@H]1O)c1ccc(O)cc1
inactive: Potency [1] | Potency [2] | Potency [3] | Potency [4] | Potency [5] | Potency [6] | Potency [7] | Potency [8] | Potency [9] | Potency [10] | Potency [11] | Potency [12]

NC1CCCCN(c2c(F)cc3c(=O)c(C(=O)O)cn(C4CC4)c3c2Cl)C1 (stereo not drawn)
inactive: Potency [1] | Potency [2] | Potency [3] | Potency [4] | Potency [5] | Potency [6] | Potency [7] | Potency [8] | Potency [9] | Potency [10] | Potency [11] | Potency [12]

C=CC(C)(C)c1[nH]c2ccccc2c1C[C@@H]1NC(=O)[C@H](Cc2c[nH]c3ccccc23)NC1=O
inactive: Potency [1] | Potency [2] | Potency [3] | Potency [4] | Potency [5] | Potency [6] | Potency [7] | Potency [8] | Potency [9] | Potency [10] | Potency [11] | Potency [12]

COC1CC(OC2CCC3(C)C(=CCC4C3C(OC(C)=O)C(OC(=O)/C=C/c3ccccc3)C3(C)C(C(C)O)CCC43O)C2)OC(C)C1OC1CC(OC)C(OC2OC(C)C(OC3OC(CO)C(O)C(O)C3O)C(OC)C2O)C(C)O1 (stereo not drawn)
inactive: activity change, negative = cytotoxicity [1] -4.62% [at 6.55 µM] | activity change, negative = cytotoxicity [2] 1.34% [at 6.55 µM] | activity change, negative = cytotoxicity [3] -3.47% [at 6.55 µM] | activity change, negative = cytotoxicity [4] 4.75% [at 6.55 µM] | activity change, negative = cytotoxicity [5] -0.474% [at 6.55 µM] | activity change, negative = cytotoxicity [6] -0.285% [at 6.55 µM] | activity change, negative = cytotoxicity [7] -8.61% [at 6.55 µM] | activity change, negative = cytotoxicity [8] -2.22% [at 6.55 µM] | activity change, negative = cytotoxicity [9] -0.704% [at 6.55 µM] | activity change, negative = cytotoxicity [10] -8.31% [at 6.55 µM] | activity change, negative = cytotoxicity [11] 9.97% [at 6.55 µM] | activity change, negative = cytotoxicity [12] 2.28% [at 6.55 µM]

CC(=O)c1cc2c(cc1O)OC(C)(C)C=C2
inactive: Potency [1] | Potency [2] | Potency [3] | Potency [4] | Potency [5] | Potency [6] | Potency [7] | Potency [8] | Potency [9] | Potency [10] | Potency [11] | Potency [12]

C=C1CCC2C(C)(C(=O)OC)CCCC2(C)C1CCC(C)CC(=O)O (stereo not drawn)
inactive: Potency [1] | Potency [2] | Potency [3] | Potency [4] | Potency [5] | Potency [6] | Potency [7] | Potency [8] | Potency [9] | Potency [10] | Potency [11] | Potency [12]

CC(C)=C/C=C\[C@H](C)[C@H]1CC[C@]2(C)C[C@@H]3C(C)=CC(=O)C3/C(CO)=C\C[C@@H]12 (stereo partly drawn)
inactive: Potency [1] | Potency [2] | Potency [3] | Potency [4] | Potency [5] | Potency [6] | Potency [7] | Potency [8] | Potency [9] | Potency [10] | Potency [11] | Potency [12]

CC(C)=CCC[C@](C)(O[C@@H]1O[C@H](CO)[C@@H](O)[C@H](O)[C@H]1O)[C@H]1CC[C@]2(C)[C@@H]1[C@H](O)CC1[C@@]3(C)CC[C@H](O)C(C)(C)C3[C@@H](O[C@@H]3O[C@H](CO)[C@@H](O)[C@H](O)[C@H]3O[C@@H]3OC[C@@H](O)[C@H](O)[C@H]3O)C[C@]12C (stereo partly drawn)
inactive: activity change, negative = cytotoxicity [1] -5.13% [at 11.6 µM] | activity change, negative = cytotoxicity [2] 0.415% [at 11.6 µM] | activity change, negative = cytotoxicity [3] -3.01% [at 11.6 µM] | activity change, negative = cytotoxicity [4] 3.44% [at 11.6 µM] | activity change, negative = cytotoxicity [5] 9.51% [at 11.6 µM] | activity change, negative = cytotoxicity [6] -2.61% [at 11.6 µM] | activity change, negative = cytotoxicity [7] -16.8% [at 11.6 µM] | activity change, negative = cytotoxicity [8] -3.26% [at 11.6 µM] | activity change, negative = cytotoxicity [9] 2.46% [at 11.6 µM] | activity change, negative = cytotoxicity [10] -3.65% [at 11.6 µM] | activity change, negative = cytotoxicity [11] -2.34% [at 11.6 µM] | activity change, negative = cytotoxicity [12] -2.93% [at 11.6 µM]

CC(=O)N[C@@H](CCCCN)C(=O)N(C)[C@@H](CC(C)C)C(=O)N[C@H](C(=O)N(C)[C@@H](Cc1ccccc1)C(=O)N[C@H](Cc1ccccc1)C(N)=O)C(C)C
inactive: activity change, negative = cytotoxicity [1] 18.7% [at 6.55 µM] | activity change, negative = cytotoxicity [2] 6.22% [at 6.55 µM] | activity change, negative = cytotoxicity [3] 2.04% [at 6.55 µM] | activity change, negative = cytotoxicity [4] -0.643% [at 6.55 µM] | activity change, negative = cytotoxicity [5] 16.5% [at 6.55 µM] | activity change, negative = cytotoxicity [6] 8.12% [at 6.55 µM] | activity change, negative = cytotoxicity [7] -0.179% [at 6.55 µM] | activity change, negative = cytotoxicity [8] -1.74% [at 6.55 µM] | activity change, negative = cytotoxicity [9] 7.96% [at 6.55 µM] | activity change, negative = cytotoxicity [10] 0% [at 6.55 µM] | activity change, negative = cytotoxicity [11] 3.25% [at 6.55 µM] | activity change, negative = cytotoxicity [12] 6.63% [at 6.55 µM]

O=C1NC(Cc2ccccc2)C(=O)N2CCCC12 (stereo not drawn)
inactive: Potency [1] | Potency [2] | Potency [3] | Potency [4] | Potency [5] | Potency [6] | Potency [7] | Potency [8] | Potency [9] | Potency [10] | Potency [11] | Potency [12]
